Assay [1] in a line: qHTS Screen of the MIPE 4.0 Collection Against Ewings Sarcoma (TC32) (AID 1259256). Note: nearly all actives have a fitted effect of over 45% in size. An outline of the steps:
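Viability screen: 48 h incubation at 37C, 95% humidity, 5% CO2 with serially titrated compound, followed by CellTiter-Glo readout.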
For orientation: qHTS replaces the single test concentration by a dilution series.

Assay [2] is described as follows: P-glycoprotein substrates identified in KB-8-5-11 adenocarcinoma cell line, qHTS therapeutic library screen (AID 1346987). Note: nearly all actives have a fitted effect of over 65% in size. Put shortly:
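Human cervical adenocarcinoma KB-8-5-11 cells, selected in colchicine to over-express P-gp and assayed without it, were exposed for 72 h to titrated compounds. An ATP-based luminescent viability signal gave AC50.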

Assay [3] is described as follows: NS1 protein of Zika virus - qHTS assay to identify small molecule inhibitors in human HEK 293 cells (AID 1347053). Note: nearly all actives have a fitted effect of over 55% in size. Put shortly: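 Read-out is a two-antibody TR-FRET for ZIKV NS1, normalized between uninfected cells and infected cells. Compound added 1 h before MR766 infection at MOI 0.5; human HEK 293 cells incubated 24 h, 37 C.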
Assay [4] is described as follows: qHTS of pediatric cancer cell lines to identify multiple opportunities for drug repurposing: Primary screen for TC32 cells (AID 1347089). Note: nearly all actives have a fitted effect of over 60% in size. An outline of the steps:
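Measured quantity: luminescence from CellTiter-Glo, reflecting metabolically active TC32 cells following 48 h of compound. Curves came straight from multi-point titrations, with 8 or 11 points in primary and 11 in confirmatory screening.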

The nature of assay [5]: qHTS of pediatric cancer cell lines to identify multiple opportunities for drug repurposing: Primary screen for DAOY cells (AID 1347090). Note: nearly all actives have a fitted effect of over 55% in size. An outline of the steps:
(§1)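 Viability measured as metabolically active cells via CellTiter-Glo luminescence following 48 hours of compound exposure, 11-point dilutions in confirmatory testing. 500-1,000 cells/well plated 5 hours before dosing; controls were DMSO and 2.3 µM bortezomib.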

The nature of assay [6]: qHTS of pediatric cancer cell lines to identify multiple opportunities for drug repurposing: Primary screen for SJ-GBM2 cells (AID 1347091). An outline of the steps:
as §1

Assay [7] is described as follows: qHTS of pediatric cancer cell lines to identify multiple opportunities for drug repurposing: Primary screen for A673 cells (AID 1347092). Note: nearly all actives have a fitted effect of over 45% in size. An outline of the steps:
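Cells are plated, rested 5 h, dosed by pintool, incubated 48 h, then lysed with CellTiter-Glo and read by luminescence. DMSO is the neutral control; bortezomib at 2.3 uM final is the positive control.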

Assay [8] can be described thus: qHTS of pediatric cancer cell lines to identify multiple opportunities for drug repurposing: Primary screen for BT-37 cells (AID 1347094). Put shortly: (§2)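 Phenotypic viability qHTS, 48 h compound exposure, CellTiter-Glo luminescence read-out; multi-concentration dosing so that potency and efficacy derive directly from the primary screen's curves.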
Assay [9] can be described thus: qHTS of pediatric cancer cell lines to identify multiple opportunities for drug repurposing: Primary screen for NB-EBc1 cells (AID 1347095). Put shortly: as §2
A short description of assay [10]: qHTS of pediatric cancer cell lines to identify multiple opportunities for drug repurposing: Primary screen for U-2 OS cells (AID 1347096). Note: nearly all actives have a fitted effect of over 50% in size. An outline of the steps:
(§3)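 Viability after 48 h compound treatment at 37C, 500-1,000 cells/well, read as ATP luminescence with CellTiter-Glo. Primary screens used 11-point (MIPE, 0.78 nM-46 µM) or 8-point (NPC, 0.59 nM-46 µM) final concentrations; follow-up screens used 11-point dilutions.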

Assay [11] can be described thus: qHTS of pediatric cancer cell lines to identify multiple opportunities for drug repurposing: Primary screen for Saos-2 cells (AID 1347097). Note: nearly all actives have a fitted effect of over 40% in size. An outline of the steps: as §2
Assay [12] in a line: qHTS of pediatric cancer cell lines to identify multiple opportunities for drug repurposing: Primary screen for LAN-5 cells (AID 1347100). An outline of the steps: as §3
Assay [13] is described as follows: qHTS of pediatric cancer cell lines to identify multiple opportunities for drug repurposing: Primary screen for SK-N-MC cells (AID 1347093). An outline of the steps:
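Metabolically active cells were quantified by ATP-dependent luminescence (CellTiter-Glo, 15 min at room temperature) following 48 h treatment. Cells had been plated at 500-1,000 per well and settled for 5 h beforehand.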

Assay [14] is described as follows: qHTS of pediatric cancer cell lines to identify multiple opportunities for drug repurposing: Primary screen for SK-N-SH cells (AID 1347098). Note: nearly all actives have a fitted effect of over 65% in size. An outline of the steps: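 Cells (500-1,000/well) rested 5 h, then received compounds for 48 h; metabolically active cells were measured by CellTiter-Glo luminescence. Final concentrations spanned up to 46 µM (MIPE, 11-point) or 0.59 nM-46 µM (NPC, 8-point) in primary screens, 11-point in follow-ups.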

Assay [15] is described as follows: qHTS of pediatric cancer cell lines to identify multiple opportunities for drug repurposing: Primary screen for NB1643 cells (AID 1347099). Note: nearly all actives have a fitted effect of over 50% in size. Put shortly: as §2

Results filed as inconclusive are left out. Active and inactive are the calls of the source. Calls come from the whole dose curve; as a rule, active = well fitted curve in the direction sought with a large enough effect; inconclusive = small, poorly fitted or top-dose-only effect, or another doubt; inactive = no such curve, though single readings can be large; an effect the other way counts as inactive or inconclusive.

We go through 14 molecules from PubChem BioAssay (NCATS).
Potency is the fitted concentration of half-maximal effect.

With `CCCc1nc(C(C)(C)O)c(C(=O)O)n1Cc1ccc(-c2ccccc2-c2nn[nH]n2)cc1`, the Potency entry in assay [1], in assay [2], in assay [3], in [4], in [5] and in [6] was “inactive” in each case. Besides, the Potency result in assay [7], in assay [8], in assay [9], in assay [10], in assay [11] and in assay [12] was “inactive” throughout.

On to `CC[C@H](CC[C@@H](C)[C@H]1CC[C@H]2[C@@H]3CC=C4C[C@@H](O)CC[C@]4(C)[C@@H]3CC[C@]12C)C(C)C`, for which the Potency entry in [1], in assay [2], in [3], in assay [4], in assay [5] and in assay [6] was “inactive” throughout. Moreover, the Potency entry in assay [7], in assay [8], in assay [9], in assay [10], in assay [11] and in assay [12] was “inactive” each time.

On to `COc1ccc(C(C)=O)c(O)c1`, for which the Potency result in assay [1], in [2], in [3], in assay [4], in assay [6] and in assay [9] was “inactive” in each case. Moreover, the Potency result in [10], in assay [14] and in [12] was “inactive” each time. Moreover, the Potency is 1.87 µM (active) in [5]; 2960 nM (active) in [7]; 37.2 nM (active) in assay [13]; 1.66 µM (active) in [11]; 5260 nM (active) in [15].

Take `CCOC(=O)C=C[C@H](C[C@@H]1CCNC1=O)NC(=O)[C@@H](CC(=O)[C@@H](NC(=O)c1cc(C)on1)C(C)C)Cc1ccc(F)cc1`: the Potency entry in assay [1], in [2], in assay [3], in [4], in [5] and in assay [6] was “inactive” throughout. For the same molecule, the Potency result in assay [7], in [8], in [9], in assay [10], in [11] and in [14] was “inactive” in each case. In addition, the Potency result in assay [15] and in assay [12] was “inactive” each time.

In the case of `O=C(O)[C@H](CC(=O)N1C[C@@H]2CCCC[C@H]2C1)Cc1ccccc1`, the Potency result in [1], in assay [2], in assay [3], in assay [4], in [5] and in [6] was “inactive” each time. Also, the Potency entry in assay [7], in [8], in assay [9], in [10], in assay [11] and in assay [15] was “inactive” in each case. Also, the Potency result in [12] was “inactive”.

With `C=CC(=O)Nc1cccc(Nc2nc(NC3CCC(N(C)C)CC3)nc3c2ncn3C(C)C)c1` (centres undefined), the Potency in assay [1] is 418 nM (active); in assay [3], 11.8 µM (active); in [4] it was 1.47 µM (active); in [5], 0.003 µM (active); in [6] it was 235 nM (active); in [7], 11.8 nM (active). Besides, the Potency is 4.2 nM (active) in assay [13]; 96.8 nM (active) in assay [8]; 166 nM (active) in assay [9]; 0.833 µM (active) in assay [11]; 136 nM (active) in [14]; 33.2 nM (active) in [15]. Besides, the Potency in assay [12] was 14.8 nM (active). The Potency result in [2] is “inactive”.

As for `Oc1cc2c(cc1O)C1c3ccc(O)c(O)c3OCC1(O)C2` (centres undefined), the Potency entry in assay [1], in [2], in [3], in assay [4], in [5] and in assay [6] was “inactive” throughout. Besides, the Potency entry in assay [7], in assay [8], in assay [10], in assay [11], in assay [14] and in assay [15] was “inactive” in each case. The Potency result in assay [12] is “inactive”.

For `Cc1ccc([N+](=O)[O-])cc1S(=O)(=O)N(C)N=Cc1cnc2ccc(Br)cn12`, the Potency in assay [1] was 46.9 nM (active); in assay [2], 20.9 nM (active); in assay [3], 0.118 µM (active); in assay [4], 0.0829 µM (active); in assay [5] it was 0.235 µM (active); in assay [6] it was 118 nM (active). The Potency in assay [7] was 7.4 nM (active); in assay [8], 38.5 nM (active); in [9] it was 935 nM (active); in assay [10] it was 118 nM (active); in assay [11] it was 0.187 µM (active); in assay [14], 10.8 nM (active). For the same molecule, the Potency was 4.2 nM (active) in [15] and 8.3 nM (active) in assay [12].

For `Nc1nc2c(c(=O)[nH]1)N(C=O)[C@H](CNc1ccc(C(=O)N[C@@H](CCC(=O)O)C(=O)O)cc1)CN2`, the Potency result in [1], in assay [2], in assay [3], in assay [4], in assay [5] and in assay [6] was “inactive” in each case. Besides, the Potency entry in assay [13], in assay [9], in assay [10] and in [11] was “inactive” throughout. The Potency was 9680 nM (active) in assay [8] and 10500 nM (active) in assay [12].

Take `O=C1NCCc2[nH]c(-c3ccncc3)cc21`: the Potency was 5260 nM (active) in assay [1]; 7430 nM (active) in [2]; 9.35 µM (active) in assay [3]; 11.7 µM (active) in assay [4]; 4.69 µM (active) in assay [5]; 2350 nM (active) in assay [6]. Further, the Potency was 1180 nM (active) in assay [7]; 4180 nM (active) in assay [13]; 3060 nM (active) in assay [8]; 2090 nM (active) in assay [9]; 4.18 µM (active) in assay [11].

As for `N#CNC(=NCCCCCCOc1ccc(Cl)cc1)Nc1ccncc1`, the Potency result in assay [1] and in [3] was “inactive” in each case. Moreover, the Potency in assay [2] is 4.2 nM (active); in assay [4] it was 0.0033 µM (active); in assay [5], 14.8 µM (active); in [6], 1 nM (active); in assay [7] it was 2.3 nM (active); in assay [13], 3.3 nM (active). In addition, the Potency in [8] was 3.9 nM (active); in assay [9], 1 nM (active); in assay [10], 18.7 nM (active); in assay [15], 7.4 nM (active); in assay [12], 1 nM (active).

Turning to `CC[C@H]1OC(=O)[C@H](C)[C@@H](O[C@H]2C[C@@](C)(OC)[C@@H](O)[C@H](C)O2)[C@H](C)[C@@H](O[C@@H]2O[C@H](C)C[C@H](N(C)C)[C@@H]2O)[C@](C)(OC)C[C@@H](C)C(=O)[C@H](C)[C@@H](O)[C@]1(C)O`, the Potency entry in assay [1], in assay [2], in assay [3], in assay [4], in [5] and in assay [6] was “inactive” throughout. In addition, the Potency result in assay [7], in assay [8], in [9], in assay [10], in [11] and in assay [12] was “inactive” in each case.

Consider `C[C@](Cc1c[nH]c2ccccc12)(NC(=O)OC1C2CC3CC(C2)CC1C3)C(=O)NC[C@H](NC(=O)CCC(=O)O)c1ccccc1` (some centres undefined), for which the Potency entry in [1], in assay [2], in assay [3], in assay [4], in assay [5] and in [6] was “inactive” in each case. For the same molecule, the Potency entry in assay [8], in assay [9], in assay [10] and in [11] was “inactive” throughout. Further, the Potency in assay [13] was 20900 nM (active).

Consider `NC(=O)c1ncn([C@@H]2O[C@H](CO)[C@@H](O)[C@@H]2O)c1O`, for which the Potency result in [1], in assay [2], in assay [3], in assay [4], in [5] and in assay [6] was “inactive” each time. In addition, the Potency result in assay [13], in assay [8], in assay [9], in assay [10], in [11] and in assay [14] was “inactive” each time. Moreover, the Potency entry in assay [15] and in assay [12] was “inactive” in each case.
